Compound activity: PubChem BioAssay, National Center for Advancing Translational Sciences (NCATS)
An excerpt weighted towards active compounds, which were near 9% of everything screened.
HPGD inh: qHTS Assay for Inhibitors of HPGD (15-Hydroxyprostaglandin Dehydrogenase) | purified HPGD, NADH fluorescence kinetic, PGE2 substrate | hit rate 4.3% among 150,000 | 15-hydroxyprostaglandin dehydrogenase [NAD(+)] (Homo sapiens), P15428 | Potency, µM, without a hit: at the highest dose activity change, negative = inhibition, usual class: inhibitors; active = well fitted inhibition curve with a large enough effect, not every such curve was filed as active; inconclusive = small, poorly fitted or top-dose-only effect, or another doubt; inactive = no such curve, though single readings can be large or run the other way; note: % is set by controls: 0 for no effect and ±100 for the full control effect
Target sequence (P15428 whole entry, looked up): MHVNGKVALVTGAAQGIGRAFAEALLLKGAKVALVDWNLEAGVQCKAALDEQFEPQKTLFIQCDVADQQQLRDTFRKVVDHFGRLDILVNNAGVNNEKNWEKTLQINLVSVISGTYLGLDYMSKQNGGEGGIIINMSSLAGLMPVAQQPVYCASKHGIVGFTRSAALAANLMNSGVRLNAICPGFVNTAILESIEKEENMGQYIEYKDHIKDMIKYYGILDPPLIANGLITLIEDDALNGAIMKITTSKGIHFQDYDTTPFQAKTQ
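NADH formation kinetics: reaction with 30 uM PGE2 and 1 mM NAD+ (final), 20 nM enzyme, Tris-HCl pH 8 with Tween 20, after 15 min compound preincubation at room temperature. Fluorescence change, last versus first of five reads.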
HTT cytoprotect: qHTS Multiplex Assay to Identify Dual Action Probes in a Cell Model of Huntington: Cytoprotection (ATP) | PC12 HTT-Q103 induced, cytoprotection, ATP luminescence, 40 h | Potency, µM (top dose mostly 56.4 µM), without a hit: cytoprotection (ATP increase), usual class: activators | hit rate 0.14% among 230,000; note: % of control where 0% means no effect; nearly all actives have a fitted effect of over 45% in size
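PC12 cells stably carrying ecdysone-inducible Htt exon 1 (Q103)–GFP were induced with 100 nM tebufenozide (final) alongside library compounds in a dose series. Cytoprotection was scored as retained ATP by ATPlite luminescence.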
Lamin A splicing: qHTS Assay for Modulators of Lamin A Splicing. HeLa LMNA splicing GFP/RFP minigene ratio, 48 h. AID 1487, 2009. hit rate 0.01% among 200,000. Potency, µM (doses to about 46.1 µM), for inactives: at the highest dose ratio change, negative = inhibition, hits mostly inhibitors; active = well fitted inhibition curve with a large enough effect in the signal ratio, with a control signal flat, not every such curve was filed as active; inconclusive = small, poorly fitted or top-dose-only effect, or effect the other way, or a change in a side signal; the % refers to the signal ratio; note: % is set by controls: 0 for no effect and ±100 for the full control effect
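S3 HeLa stable clones carrying a lamin A-EGFP splicing minigene plus DsRed2 were seeded at 600 cells/well in Opti-MEM with 2% FBS, pin-dosed and incubated 48 h at 37°C. Acumen cytometry (488 nm) gave the GFP/RFP total-intensity ratio.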
Luc counter: Counterscreen for Luciferase (Kinase-Glo TM) Inhibition; hit rate 0.28% among 200,000; Kinase-Glo luciferase, ATP luminescence, 8 min; AID 1379, 2008; Luciferin 4-monooxygenase (Photuris pensylvanica), Q27757; Potency, µM (doses to about 38.3 µM), for inactives: top-dose activity change, negative = inhibition, most hits filed as inhibitors; note: % is set by controls: 0 for no effect and ±100 for the full control effect; nearly all actives have a fitted effect of over 60% in size
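Compound is pinned into ATP-containing buffer (10 uM ATP, imidazole pH 7.2, 7 mM MgCl2). Kinase-Glo luciferase reagent is then added. Light output is recorded following an 8-min room-temperature incubation.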
ALDH1A1 inh: qHTS Assay for Inhibitors of Aldehyde Dehydrogenase 1 (ALDH1A1); Purified ALDH1A1, NADH fluorescence, propionaldehyde substrate; Aldehyde dehydrogenase 1A1 (Homo sapiens), P00352; AID 1030, 2008; hit rate 7.3% among 220,000; Potency, µM (series often up to 75.3 µM), for inactives: at the top dose activity, negative = inhibition, usual class: inhibitors; active = well fitted inhibition curve with a large enough effect, not every such curve was filed as active; inconclusive = small, poorly fitted or top-dose-only effect, or another doubt; inactive = no such curve, though single readings can be large or run the other way;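 note: plate controls were no enzyme wells and a reference inhibitor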
HTT aggregate: qHTS Multiplex Assay to Identify Dual Action Probes in a Cell Model of Huntington: Aggregate Formation (GFP); Potency, µM (top dose mostly 46.1 µM), for inactives: at the highest dose activity change, negative = inhibition, hits mostly inhibitors; AID 1688, 2009; hit rate 1.1% among 220,000; PC12 HttQ103-GFP aggregates, Acumen cytometry, 40 h; note: % is set by controls: 0 for no effect and ±100 for the full control effect; nearly all actives have a fitted effect of over 60% in size
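PC12 cells with ecdysone-inducible HTT exon1 Q103-GFP, induced by 100 nM tebufenozide, given compounds in a concentration series. GFP aggregates (1–25 um, 6 SD above background) counted in lysates by laser-scanning cytometry, 488 nm excitation.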
* marks the source's active call; other numbers are inactive results; ? = inconclusive; . = not tested or not shown; [ ] = remark or other dose. Unless noted, calls come from the whole dose curve; as a rule, active = well fitted curve in the direction sought with a large enough effect; inconclusive = small, poorly fitted or top-dose-only effect, or another doubt; inactive = no such curve, though single readings can be large; an effect the other way counts as inactive or inconclusive. Potency is the fitted concentration of half-maximal effect.

SMILES	HPGD inh	HTT cytoprotect	Lamin A splicing	Luc counter	ALDH1A1 inh	HTT aggregate
CC(C)N(C(=O)CSc1nc2c([nH]1)c(=O)n(C)c(=O)n2C)c1ccccc1	-5%	-13%[10 µM]	-3%	1%	?	-12%
Oc1c(C(c2ccc(Cl)cc2)N2CCCC2)cc(Cl)c2cccnc12 (configuration not stated)	.	-104%	?	1%	14µM*	?
O=C(Nc1nc2c(s1)CCCC2)c1cccnc1	-10%	19%	21%	?	11µM*	-5%
Nc1ccc(C(=O)N/N=C\C=C\c2ccc([N+](=O)[O-])cc2)cc1	.	-22%[10 µM]	?	2%	8%	12%
C#CCSC1=C(C#N)C(c2cccs2)C(C(=O)OCC)=C(C)N1 (configuration not stated)	-23%	-21%	-6%	1%	25µM*	-3%
c1ccc2c(c1)ncn2Cc1nnc2sc(-c3ccc4c(c3)OCO4)nn12	?	-34%	-15%	-4%	?	19%
C[C@@H]1C[C@@H]([C@@H](C)CC2CC(=O)NC(=O)C2)C(=O)[C@@H](C)C1	-5%	-123%	.	2%[39.9 µM]	-12%	.
CCN(CC)c1nn2c(=O)c(C(=O)NCc3ccc(N(C)C)cc3)cnc2s1	.	.	3%[46 µM]	.	.	.
Cc1nc(C)n(C(=O)N(c2ccccc2)c2ccccc2)n1	-3%	-14%[0.074 µM]	8%	1%	2%	10%
CCCc1nc(C)c(-c2ccc(OC)c(OC)c2)c(=O)[nH]1	-10%	-2%	-6%	-2%	7%	18%
O=C(O)CCC(=O)Nc1ccc(C(=O)OCC(=O)c2ccc(Cl)cc2)cc1	.	-9%[10 µM]	.	-4%	4%	-7%[9.22 µM]
Cn1c(N2CCN(C(=O)NCc3ccccc3)CC2)nc2ccccc21	-8%	-4%[10 µM]	12%	-2%	4µM*	2%
Cc1ccc(O)c(/C=N/NC(=O)C2=NNC(c3ccccc3)(c3ccccc3)C2)c1	-27%	3%[10 µM]	?	0%	?	?
O=c1c(-c2ccc(F)cc2)[n+]([O-])c2ccccc2n1OCc1ccccn1	.	-13%	.	0%	2%	25%[9.22 µM]
CC(C)OC(=O)CN1C(=O)C(C)(C)Oc2ccc(C(=O)NC3CC3)cc21	-13%	1%[10 µM]	3%	-3%	11µM*	5%
CCOC(=O)CC1CCCCN1Cc1cn[nH]c1-c1ccc(F)cc1F (configuration not stated)	.	2%[10 µM]	?	-1%	13%	2%[9.22 µM]
O=C(C[n+]1ccc(C(=O)NCc2ccccc2)cc1)c1ccc2c(c1)OCCO2	.	-15%	.	-1%	3.5µM*	25%
CN(C)C(=O)c1cc(C(=O)c2ccc(C(F)(F)F)cc2F)c[nH]1	.	-15%[10 µM]	1%[46 µM]	-1%	-2%	-19%
O=C(COC(=O)c1ccc(O)cc1)Nc1ccc(Cl)cc1	.	-24%	.	2%	8.9µM*	3%[9.22 µM]
CC(=O)OCCCNc1cc(Sc2ccc(Cl)cc2)c2nonc2c1[N+](=O)[O-]	13µM*	-4%[10 µM]	0%	-2%	?	-8%
CCCn1c(CN(C)Cc2ccccc2)nc2c1c(=O)n(C)c(=O)n2C	-12%	10%[10 µM]	?	1%	-6%	22µM*
CC1Cc2ccccc2N1C(=O)CN1C(=O)CN(C)C(=O)c2ccccc21 (configuration not stated)	-16%	21%	3%	3%	7%	4%[9.22 µM]
Cc1cc(C)cc(-n2c(C)cc(/C=N/NC(=O)c3ccncc3)c2C)c1	.	-30%	-8%[46 µM]	5%	?	15%[9.22 µM]
Cc1ccc(N(CC(=O)Nc2cc(Cl)ccc2Oc2ccccc2)S(C)(=O)=O)c(C)c1	-11%	-40%	7%	18%	11%	?
